What all share (conditions): mRNA level, 48 h; actives raise or lower the signal
Read-out in experiment [1]: Cytochrome P450 4A22 (Homo sapiens) (UniProt Q5TCH4)
Kind of experiment: LTEA_HepaRG_CYP4A22: Life Technologies and Expression Analysis (LTEA) Assay for Cytochrome P450 4A22 (CYP4A22) using HepaRG (AID 2283495). A digest of the protocol:
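Gene expression measured by qRT-PCR against three housekeeping genes (ACTB, GAPDH, POLR2A), with gain or loss fitted relative to 0.5% DMSO vehicle. HepaRG cultures received 48 h chemical treatment, top concentration 100 uM, half-log steps, duplicate wells.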

Read-out in experiment [2]: Cytochrome P450 7A1 (Homo sapiens) (UniProt P22680)
The experiment can be described thus: LTEA_HepaRG_CYP7A1: Life Technologies and Expression Analysis (LTEA) Assay for Cytochrome P450 7A1 (CYP7A1) using HepaRG (AID 2283496). The gist of the method: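 HepaRG, 48 h exposure, 8-pt half-log series from 100 uM, 0.5% DMSO vehicle, duplicates. Readout: TaqMan qRT-PCR mRNA vs three housekeeping genes; bidirectional curve fit against DMSO baseline.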

Read-out in experiment [3]: Glutathione S-Transferase (GSTA2), GSTA2 (gene 2939)
The experiment can be described thus: LTEA_HepaRG_GSTA2: Life Technologies and Expression Analysis (LTEA) Assay for Glutathione S-Transferase (GSTA2) using HepaRG (AID 2283497). The gist of the method:
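qRT-PCR readout of GSTA2 transcript, normalized to three housekeeping genes, fitted bidirectionally against 0.5% DMSO baseline. Differentiated HepaRG cells received compound for 48 h at 8 concentrations (top 100 uM, half-log steps).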

Read-out in experiment [4]: Glutamate-cysteine ligase catalytic (GCLC), GCLC (gene 2729)
Kind of experiment: LTEA_HepaRG_GCLC: Life Technologies and Expression Analysis (LTEA) Assay for Glutamate-cysteine ligase catalytic (GCLC) using HepaRG (AID 2283498). The gist of the method:
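HepaRG, 48 h exposure, 8-pt half-log series from 100 uM, 0.5% DMSO vehicle; TaqMan qRT-PCR for GCLC mRNA, housekeeping-normalized; bidirectional curve fit vs DMSO baseline.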

Read-out in experiment [5]: growth arrest and DNA damage 45 (GADD45G), GADD45G (gene 10912)
Kind of experiment: LTEA_HepaRG_GADD45G: Life Technologies and Expression Analysis (LTEA) Assay for growth arrest and DNA damage 45 (GADD45G) using HepaRG (AID 2283499). The gist of the method:
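GADD45G transcript level by qRT-PCR (housekeeping-normalized: ACTB, GAPDH, POLR2A) after 48 h chemical treatment of a single HepaRG lot in serum-free induction medium; eight-point half-log series up to 100 uM in 0.5% DMSO, duplicates, up- or down-regulation scored.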

Read-out in experiment [6]: Glutamate-cysteine ligase regulatory (GCLM), GCLM (gene 2730)
Kind of experiment: LTEA_HepaRG_GCLM: Life Technologies and Expression Analysis (LTEA) Assay for Glutamate-cysteine ligase regulatory (GCLM) using HepaRG (AID 2283500). A digest of the protocol:
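Endpoint is GCLM transcript level by qRT-PCR, normalized to three housekeeping genes, after 48 h chemical exposure of human HepaRG cells (0.5% DMSO vehicle, top 100 uM, half-log dilutions). Fitting was bidirectional relative to DMSO.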

Read-out in experiment [7]: Glutathione S-transferase M3 (GSTM3), GSTM3 (gene 2947)
The experiment can be described thus: LTEA_HepaRG_GSTM3: Life Technologies and Expression Analysis (LTEA) Assay for Glutathione S-transferase M3 (GSTM3) using HepaRG (AID 2283501). The gist of the method: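 GSTM3 transcript levels came from Fluidigm TaqMan qRT-PCR normalized to three housekeeping genes, fitted in both directions against DMSO. HepaRG cultures received chemicals for 48 h in serum-free induction medium (0.5% DMSO), 8 half-log concentrations up to 100 uM, duplicate.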

Read-out in experiment [8]: Heat shock 70 kDa protein 1 (HSPA1A), gene 3303
The experiment can be described thus: LTEA_HepaRG_HSPA1A: Life Technologies and Expression Analysis (LTEA) Assay for Heat shock 70 kDa protein 1 (HSPA1A) using HepaRG (AID 2283502). The gist of the method:
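Cells were plated and cultured for 48 h, then switched to serum-free induction medium. Chemicals were added at eight half-log concentrations up to 100 uM for 48 h. RNA was then isolated and HSPA1A measured by qRT-PCR with bidirectional curve fitting against DMSO.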

Read-out in experiment [9]: 3-Hydroxy-3-Methylglutaryl-CoA Synthase 2 (HMGCS2), HMGCS2 (gene 3158)
Kind of experiment: LTEA_HepaRG_HMGCS2: Life Technologies and Expression Analysis (LTEA) Assay for 3-Hydroxy-3-Methylglutaryl-CoA Synthase 2 (HMGCS2) using HepaRG (AID 2283504). A digest of the protocol:
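Readout is HMGCS2 transcript by qRT-PCR, housekeeping-normalised (ACTB/GAPDH/POLR2A) and fitted bidirectionally against 0.5% DMSO. Differentiated HepaRG cells received chemicals 48 h, duplicate wells, eight half-log concentrations topping at 100 uM.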

Read-out in experiment [10]: HGF (gene 3082)
The experiment can be described thus: LTEA_HepaRG_HGF: Life Technologies and Expression Analysis (LTEA) Assay for Hepatocyte Growth Facto (HGF) using HepaRG (AID 2283505). A digest of the protocol: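 HGF transcript was quantified by TaqMan qRT-PCR against three housekeeping genes after 48 h treatment of HepaRG cells. Exposure ran in duplicate over eight half-log steps topping at 100 uM in 0.5% DMSO vehicle.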

Read-out in experiment [11]: Insulin Like Growth Factor 1 (IGF1), IGF1 (gene 3479)
Kind of experiment: LTEA_HepaRG_IGF1: Life Technologies and Expression Analysis (LTEA) Assay for Insulin Like Growth Factor 1 (IGF1) using HepaRG (AID 2283506). A digest of the protocol:
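Cells are thawed, plated and cultured 48 h, then exposed in duplicate to chemical (highest 100 uM, half-log steps, 0.5% DMSO) for another 48 h. Total RNA is analysed by Fluidigm qRT-PCR for IGF1 expression relative to vehicle.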

Read-out in experiment [12]: Intercellular Adhesion Molecule 1 (ICAM1), ICAM1 (gene 3383)
The experiment can be described thus: LTEA_HepaRG_ICAM1: Life Technologies and Expression Analysis (LTEA) Assay for Intercellular Adhesion Molecule 1 (ICAM1) using HepaRG (AID 2283507). The gist of the method: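 ICAM1 transcript levels measured by qRT-PCR, normalized to three housekeeping genes (ACTB, GAPDH, POLR2A), after 48 h chemical exposure of HepaRG cells. Duplicate eight-point half-log series from 100 uM in 0.5% DMSO; gain or loss fitted against vehicle.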

Read-out in experiment [13]: Insulin-like growth factor-binding protein 1 (IGFBP1), IGFBP1 (gene 3484)
Kind of experiment: LTEA_HepaRG_IGFBP1: Life Technologies and Expression Analysis (LTEA) Assay for Insulin-like growth factor-binding protein 1 (IGFBP1) using HepaRG (AID 2283508). The gist of the method: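 Read-out is qRT-PCR transcript level normalized to three housekeeping genes, fitted in both directions against 0.5% DMSO. Differentiated HepaRG cells received eight half-log concentrations (top 100 uM) in duplicate for 48 h in serum-free induction medium.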

Read-out in experiment [14]: Interleukin 6 Receptor (IL6R), IL6R (gene 3570)
The experiment can be described thus: LTEA_HepaRG_IL6R: Life Technologies and Expression Analysis (LTEA) Assay for Interleukin 6 Receptor (IL6R) using HepaRG (AID 2283510).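 On AC50: differentiated human HepaRG liver cells in serum-free induction medium.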 A digest of the protocol:
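Cells were thawed, plated and cultured 48 h, then medium was changed to serum-free induction medium. Chemicals were added in duplicate (100 uM top, half-log steps, 0.5% DMSO) for 48 h. Lysates were analyzed by qRT-PCR for IL6R expression.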

Read-out in experiment [15]: Potassium channel subfamily K member 1 (KCNK1), KCNK1 (gene 3775)
The experiment can be described thus: LTEA_HepaRG_KCNK1: Life Technologies and Expression Analysis (LTEA) Assay for Potassium channel subfamily K member 1 (KCNK1) using HepaRG (AID 2283511). The gist of the method:
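HepaRG, 48 h exposure, 8-pt half-log series top 100 uM, 0.5% DMSO vehicle, duplicates. Readout: KCNK1 transcript by qRT-PCR (Fluidigm array), housekeeping-normalized; bidirectional curve fit relative to DMSO baseline.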

Read-out in experiment [16]: Lipase C (LIPC), LIPC (gene 3990)
The experiment can be described thus: LTEA_HepaRG_LIPC: Life Technologies and Expression Analysis (LTEA) Assay for Lipase C (LIPC) using HepaRG (AID 2283514). A digest of the protocol:
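HepaRG, 48 h exposure, 8-pt half-log series from 100 uM in 0.5% DMSO, duplicates. Readout: LIPC mRNA by Fluidigm qRT-PCR, housekeeping-normalized (ACTB/GAPDH/POLR2A). Gain or loss fitted bidirectionally against DMSO baseline.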

Read-out in experiment [17]: Hypoxia-inducible factor 1-alpha (Homo sapiens) (UniProt Q16665)
Kind of experiment: LTEA_HepaRG_HIF1A: Life Technologies and Expression Analysis (LTEA) Assay for Hypoxia-inducible factor 1 (HIF1A) Trancription factor using HepaRG (AID 2283503). The gist of the method: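 HIF1A transcript level read by qRT-PCR (ACTB, GAPDH, POLR2A normalization) after 48 h chemical exposure of HepaRG cultures. Eight half-log concentrations, top 100 uM, 0.5% DMSO vehicle, duplicates; bidirectional curve fit against DMSO baseline.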

Read-out in experiment [18]: Interleukin 6 (IL6), IL6 (gene 3569)
Kind of experiment: LTEA_HepaRG_IL6: Life Technologies and Expression Analysis (LTEA) Assay for Interleukin 6 (IL6) using HepaRG (AID 2283509). A digest of the protocol: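 qRT-PCR read-out of IL6 transcript, normalized to three housekeeping genes, after 48 h chemical exposure of HepaRG cells; 8-point half-log series, top 100 uM, 0.5% DMSO vehicle. Bidirectional curve fitting against DMSO baseline.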

Read-out in experiment [19]: Keratin 19 (KRT19), KRT19 (gene 3880)
The experiment can be described thus: LTEA_HepaRG_KRT19: Life Technologies and Expression Analysis (LTEA) Assay for Keratin 19 (KRT19) using HepaRG (AID 2283512). The gist of the method:
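KRT19 transcript measured by TaqMan qRT-PCR, referenced to three housekeeping genes, after HepaRG cells received test chemicals for 48 h. Eight half-log concentrations, top 100 uM, 0.5% DMSO vehicle; increases and decreases both fitted.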

Active and inactive are the calls of the source. How the source made its calls: active means hit-call score of the fitted dose curve at least 0.9, where 1 is the maximum; inactive means score below 0.9.

This passage reports outcome and AC50 results from PubChem BioAssay (EPA / NIEHS).

What is called AC50 is the midpoint of the concentration-response curve, whichever way the signal moves.

Sequence of Hypoxia-inducible factor 1-alpha (Homo sapiens) (Q16665 whole entry, looked up): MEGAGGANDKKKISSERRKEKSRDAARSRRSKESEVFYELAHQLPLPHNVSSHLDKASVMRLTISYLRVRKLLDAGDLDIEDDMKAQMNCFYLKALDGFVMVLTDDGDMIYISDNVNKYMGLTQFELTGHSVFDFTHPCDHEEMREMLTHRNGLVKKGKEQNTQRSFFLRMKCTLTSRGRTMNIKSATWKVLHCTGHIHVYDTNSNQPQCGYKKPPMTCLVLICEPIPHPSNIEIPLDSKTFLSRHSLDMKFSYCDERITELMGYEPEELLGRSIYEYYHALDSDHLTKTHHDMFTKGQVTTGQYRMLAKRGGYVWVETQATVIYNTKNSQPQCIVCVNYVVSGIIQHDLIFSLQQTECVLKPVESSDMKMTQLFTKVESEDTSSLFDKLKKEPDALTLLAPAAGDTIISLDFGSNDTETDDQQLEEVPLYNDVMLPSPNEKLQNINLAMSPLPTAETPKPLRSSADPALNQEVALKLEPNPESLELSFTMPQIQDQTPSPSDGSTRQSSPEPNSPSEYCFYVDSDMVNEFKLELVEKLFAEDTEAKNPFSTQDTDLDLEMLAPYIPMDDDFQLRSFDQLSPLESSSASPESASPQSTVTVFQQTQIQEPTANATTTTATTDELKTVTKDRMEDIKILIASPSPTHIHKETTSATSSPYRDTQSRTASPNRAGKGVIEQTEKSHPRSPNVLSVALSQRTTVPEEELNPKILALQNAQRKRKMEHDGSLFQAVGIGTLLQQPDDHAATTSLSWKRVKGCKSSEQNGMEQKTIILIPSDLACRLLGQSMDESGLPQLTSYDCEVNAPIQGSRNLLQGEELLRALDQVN

Consider `CC[C@H](c1ccc(O)cc1)[C@@H](CC)c1ccc(O)cc1`, for which the call in experiment [1], in [7], in experiment [10], in experiment [12], in experiment [15] and in experiment [16] was inactive. The AC50 in experiment [2] was 78.8 µM (active); in experiment [3], 87.3 µM (active); in [4], 79.8 µM (active); in experiment [5] it was 66.3 µM (active); in experiment [6], 70.2 µM (active); in [8], 94.4 µM (active). Further, the AC50 was 79.4 µM (active) in experiment [9], 86.3 µM (active) in experiment [11], 68.1 µM (active) in experiment [13] and 73.8 µM (active) in [14].

As to `CN1CCN(c2ccccc2/C=C2\SCCN(c3ccc(Cl)c(Cl)c3)C2=O)CC1`, the AC50 in [1] was 15.8 µM (active); in experiment [2], 93.9 µM (active); in experiment [8], 71.9 µM (active); in experiment [9], 60.3 µM (active); in experiment [11], 12 µM (active); in experiment [12], 98.9 µM (active). Further, the AC50 in experiment [13] is 60.9 µM (active); in experiment [14], 50 µM (active); in [15] it was 59.5 µM (active). Besides, the molecule was classed as inactive in experiment [3], in experiment [4], in experiment [5], in experiment [6], in experiment [7] and in experiment [17]. The call in experiment [10] and in experiment [16] was inactive.

With `Oc1cc2ccccc2c2ccccc12`, the molecule was called inactive in experiment [1], in experiment [3], in experiment [4], in [5], in experiment [6] and in [7]. Further, the outcome in experiment [8], in experiment [17], in experiment [9], in experiment [10], in experiment [11] and in experiment [12] was inactive. In addition, the molecule was classed as inactive in [13], in experiment [18], in experiment [14], in experiment [15] and in [16]. In addition, the AC50 was 3.01 µM (active) in experiment [2] and 27.1 µM (active) in experiment [19].

Turning to `Nc1cccc2c(N)cccc12`, the call in experiment [1], in experiment [4], in [5], in experiment [6], in experiment [7] and in experiment [8] was inactive. Besides, the molecule was called inactive in [17], in experiment [9], in [10], in experiment [11], in experiment [12] and in [13]. The result in experiment [14] and in experiment [15] was inactive. The AC50 in [2] is 10.1 µM (active); in [3] it was 50 µM (active); in experiment [16], 73.3 µM (active).
